# Bioassay records as filed in PubChem BioAssay.
# Rows were chosen to be rich in hits. Some 1.9% of all compounds tested hit in one or more screens of this group.
# Giardia killer – Small Molecules that selectively kill Giardia lamblia: qHTS; hit rate 0.15% among 340,000; AID 540267, 2011; Giardia lamblia trophozoite viability; activity change, % at 7.66 µM, hits read low; in the data active = activity change below about -80%; inconclusive = between about -30% and that limit;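 also: parasites exposed to compound for two days anaerobically before the ATP read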
#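 Compounds were tested on trophozoites seeded at 100 cells/well and held 48 hrs at 37 deg C anaerobically. An ATP-based luminescent kit measured the remaining live cells.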
# IL-2 act – qHTS of IL-2 Activators; IL-2 activation reporter assay, cell-based qHTS; stimulated with anti-CD3/CD4/CD28 beads; in transgenic mouse T cells; hit rate 0.065% among 360,000; AID 652025, 2013; activation, % (series mostly up to about 46 µM); in the data active = activation above about 50%; inconclusive = mostly about 30% to 49%
#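 Unstimulated transgenic mouse T cells preincubated 60 min with compound, then stimulated with anti-CD3/anti-CD4-coated beads plus anti-CD28 for 18 h at 37 degrees C. IL-2 response read as EGFP and DsRed fluorescence by plate cytometry.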
# NPSR antag – qHTS Assay for Antagonists of the Neuropeptide S Receptor: cAMP Signal Transduction; CHO-NPSR cells, cAMP TR-FRET, antagonist mode; Potency, µM (highest dose often 38.3 µM), most hits filed as inhibitors; hit rate 1% among 220,000; also: nearly all actives have a fitted effect of over 50% in size
# RXFP1 antag – qHTS Assay for Antagonists of the Relaxin Receptor RXFP1; HEK293-RXFP1, relaxin-stimulated cAMP HTRF, 30 min; stronger effect = lower value; activity change, negative = inhibition, % at 57.5 µM; hit rate 0.59% among 350,000; AID 1259400, 2018; Relaxin receptor 1 (Homo sapiens), Q9HBX9;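 active = activity change of -60% or lower, but not beyond a set lower limit; inconclusive = change between -60% and -40%, or beyond the set limit; inactive = change above -40%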
# Target sequence (Q9HBX9 whole entry, looked up): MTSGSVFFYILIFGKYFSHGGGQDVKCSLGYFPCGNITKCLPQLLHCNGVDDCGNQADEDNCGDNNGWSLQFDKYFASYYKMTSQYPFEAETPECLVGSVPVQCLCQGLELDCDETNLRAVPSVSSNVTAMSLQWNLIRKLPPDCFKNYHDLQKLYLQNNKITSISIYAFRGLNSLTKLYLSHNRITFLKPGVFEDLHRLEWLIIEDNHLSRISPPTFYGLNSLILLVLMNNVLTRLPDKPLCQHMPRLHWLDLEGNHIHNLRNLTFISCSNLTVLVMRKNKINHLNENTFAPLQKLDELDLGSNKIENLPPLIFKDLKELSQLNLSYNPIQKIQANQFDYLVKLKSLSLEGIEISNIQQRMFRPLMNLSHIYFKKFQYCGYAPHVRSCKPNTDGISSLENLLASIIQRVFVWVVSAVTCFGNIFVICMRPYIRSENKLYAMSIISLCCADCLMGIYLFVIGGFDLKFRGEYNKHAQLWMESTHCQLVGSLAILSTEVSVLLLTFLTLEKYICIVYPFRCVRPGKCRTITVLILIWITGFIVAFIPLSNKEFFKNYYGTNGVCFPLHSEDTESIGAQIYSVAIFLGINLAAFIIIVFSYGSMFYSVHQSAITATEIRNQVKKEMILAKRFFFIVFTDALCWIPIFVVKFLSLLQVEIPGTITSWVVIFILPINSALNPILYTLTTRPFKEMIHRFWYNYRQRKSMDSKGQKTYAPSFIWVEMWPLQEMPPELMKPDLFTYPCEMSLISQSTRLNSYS
# BRCA1 expr act – qHTS Assay to Identify Small Molecule Activators of BRCA1 Expression; MCF7-BRCA1-FFLuc reporter, luminescence, 48 h; response scale: scaled: vehicle 0%, 10 µM genistein 100%; hit rate 1.1% among 380,000; Potency, µM (titrated, usually from 46.1 µM), usual class: activators; also: nearly all actives have a fitted effect of over 80% in size
#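 MCF7-BRCA1-FFLuc cells, 2000/well in phenol-red-free MEM, attached 2 h then treated 48 h at 37 C. Luciferase luminescence read 15 min after reagent; normalized to genistein maximum activation (10microM) and DMSO, concentration-response fitted.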
# RXFP1 ag – qHTS Assay for Agonists of the Relaxin Receptor RXFP1; HEK293T-RXFP1 cAMP TR-FRET, 30 min; response scale: percent of porcine relaxin response, buffer zero; Potency, µM (series often up to 57.5 µM), usual class: activators; hit rate 0.3% among 370,000; also: nearly all actives have a fitted effect of over 60% in size
#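 cAMP rise read by TR-FRET after 30 min, 37C compound exposure (up to 58 uM) in RXFP1-transfected HEK293 cells with Ro 20174 present. EC50 from Hill-equation fits, with 29 nM porcine relaxin as 100% and buffer as basal.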
# A number is an active result; – = inactive; ? = inconclusive; · = not tested or not shown; [ ] = remark or other dose. Unless noted, calls follow the shape of the dose curve; as a rule, active = well fitted curve in the direction sought with a large enough effect; inconclusive = small, poorly fitted or top-dose-only effect, or another doubt; inactive = no such curve, though single readings can be large; an effect the other way counts as inactive or inconclusive.
SMILES,Giardia killer,IL-2 act,NPSR antag,RXFP1 antag,BRCA1 expr act,RXFP1 ag
O=[N+]([O-])c1ccc(/C=N/Nc2nc(N3CCCCCC3)nc(N3CCCCCC3)n2)o1,?,–,6.31µM,–,–,–
COc1cccc(COc2ncnc3sccc23)c1,–,–,–,–,–,–
Cc1cc(C)n(-c2nc(SCCN(C)C)c3c4c(sc3n2)CCCC4)n1,–,–,?,-60.9,–,–
O=C(CSc1nnc(-c2ccc(OC(F)F)cc2)o1)N1CCOCC1,–,–,–,–,12.6µM,–
COc1cc(C2Nc3cccc4cccc(c34)N2)cc(OC)c1OC(C)=O,–,–,–,?,–,–
COc1cc(/C=N/NC(=O)c2ccccc2O)ccc1OCC(=O)Nc1ccccc1,–,–,·,·,–,–
COc1ccc(-n2c(=O)c3c4c(sc3n(Cc3cc(=O)n5c(C)cccc5n3)c2=O)CCC4)c(OC)c1,·,·,·,·,–,–
COc1cc(C2Nc3cccc4cccc(c34)N2)ccc1O,–,–,·,-70.3,–,–
CN(Cc1ccc(F)cc1)C(=O)CCc1nnc(-c2ccccc2)o1,–,–,–,–,14µM,–
O=C1c2ccccc2NC2(CCCCC2)N1c1ccc(O)cc1,–,–,–,–,11µM,–
O=C(CNC(=O)c1ccc(Cl)cc1)c1ccc(Cl)cc1,–,–,·,–,11.2µM,–
Cc1ccc(-n2c(O)c(C=Nc3ccccc3-c3n[nH]c(=S)[nH]c3=O)c3ccccc3c2=O)cc1C,–,–,1.26µM,–,–,–
O=C(CN1C(=O)CC(c2ccc(F)cc2)=Nc2ccccc21)NCc1ccccc1Cl,·,·,·,–,·,–
CC(C)(C)c1cc(NC(=O)c2cccs2)no1,–,–,·,–,?,·
O=C(Nc1ccc(Cl)cc1)C1=Cc2cc(Cl)ccc2OC1,–,–,–,–,–,–
Cc1ccc(-n2ncc3c(SCc4ccccc4)ncnc32)cc1,–,–,–,–,4.5µM,–
CC(=O)Nc1cnc(-c2cc(C)c(O)c(C)c2)cn1,·,–,·,·,8.91µM,·
COc1ccc(C(=O)N(Cc2ccc(C(C)C)cc2)C2CCS(=O)(=O)C2)cc1 (configuration not stated),·,·,·,–,·,–
CCOC(=O)CSc1ncnc2c1cnn2-c1ccccc1,–,–,–,–,–,–
Nc1ccccc1-c1n[nH]c(=S)s1,–,–,?,–,–,28.2µM
COc1ccccc1N1C(=O)S/C(=C\c2cc(C)n(C)c2C)C1=O,–,–,–,–,5.62µM,–
COc1c(C)cccc1C(=O)Nc1ccc(CN2CCOCC2)cc1,–,–,–,–,2.5µM,–
Cc1nc(NC(=O)c2cccnc2Cl)sc1C,–,–,·,–,3.2µM,·
Cc1csc(SCc2nnc(-c3ccc(Cl)cc3)o2)n1,–,–,?,–,7.08µM,–
CC(=O)Oc1ccc(/C=N/NC(=S)Nc2ccccc2)cc1,–,–,–,–,11µM,–
SMILES,Giardia killer,IL-2 act,NPSR antag,RXFP1 antag,BRCA1 expr act,RXFP1 ag
O=C(Nc1ccccc1N1CCCC1)c1ccc([N+](=O)[O-])o1,?,–,·,–,–,–
CN(C(=O)CSc1nc2scc(-c3ccccc3)c2c(=O)[nH]1)c1ccccc1,–,–,·,-64,–,·
COc1ccc(C(=O)c2sc3nc(C)cc(-c4cccs4)c3c2N)cc1,–,–,–,–,–,–
Cc1ccc(COc2ccc(C)nc2[N+](=O)[O-])cc1,–,–,–,–,4.5µM,–
CCN(CC)CCCNC(=O)C1CCN(C(=O)c2oc3cc4sc(N(C)C)nc4cc3c2C)CC1,–,–,·,–,?,–
COc1ccc(N=Cc2ccccc2O)cc1,–,–,·,–,–,·
CCOc1ccc(C(=O)Nc2cccc(-c3ccc(N4CCOCC4)nn3)c2)cc1OCC,–,–,·,–,11.2µM,–
C=C1C=C(C(F)F)n2ncc(C(=O)NCc3ccc(F)cc3)c2N1,·,·,·,·,–,·
C/C(=N\NC(=O)c1cccs1)C(C)(C)C,–,–,–,–,–,–
S=c1[nH]nc(SCc2ccccc2)c2[nH]cnc12,–,–,·,–,3.55µM,·
CCn1c(=O)cc(C(=O)OC)sc1=Nc1ccc(F)c(F)c1,–,–,–,–,–,–
COc1ccc(OC)c(NC(=O)c2c(NCc3ccc(OC)c(OC)c3)sc3c2CCC(C)C3)c1 (configuration not stated),·,·,·,–,·,–
CC(C)(O)C(=O)N/N=C\c1ccc(OC/C=C/c2ccccc2)cc1,–,–,·,–,?,–
CCN(CC)c1ccc(/C=C2\C=Cc3ccccc32)cc1,·,·,·,·,4.47µM,·
O=C(Cc1cccs1)Nc1nc2ccccc2s1,–,–,–,–,7.08µM,–
COc1ccc(NC(=O)c2cc3ccccc3o2)c(OC)c1,·,·,·,–,·,–
Cc1scc(C(=O)N/N=C/c2ccc(OC(C)C)cc2)c1C,–,–,–,–,?,–
O=C(CSc1ncnc2ccccc12)Nc1cc(S(=O)(=O)N2CCCCC2)ccc1Cl,–,–,–,–,–,16µM
O=C(CSc1ccccc1C(=O)O)c1ccc(Cl)cc1,–,–,·,–,10µM,–
COc1cccc(C(=O)Oc2ccc(/C=N/NC(=O)c3ccncc3)cc2OC)c1,?,–,·,–,–,–
C=C1C=C(C(F)F)n2ncc(C(=O)NCCc3ccc(Cl)cc3)c2N1,·,·,·,·,–,·
O=C(CNC(=O)OCc1ccccc1)NC1CCCCCC1,–,–,–,–,–,–
CC(=O)NCc1cc(Cl)c2cccnc2c1O,·,·,·,·,·,–
COC(=O)c1cc(=O)n(CCc2ccccc2)c(=Nc2ccc(F)cc2)s1,–,–,10µM,–,–,–
COc1ccccc1CNS(=O)(=O)c1ccc(F)c(C(=O)Nc2cc(Cl)ccc2OC)c1,·,·,·,–,·,–
SMILES,Giardia killer,IL-2 act,NPSR antag,RXFP1 antag,BRCA1 expr act,RXFP1 ag
COc1cccc(OCc2cc(C3Nc4ccccc4C(=O)N3c3ccccc3)ccc2OC)c1 (configuration not stated),–,·,·,·,–,·
COc1cccc(-c2csc(NC(=O)Oc3ccccc3)n2)c1,–,–,–,–,10µM,–
c1ccc2c(c1)OC(CCCN1CCCCC1)c1ccccc1S2 (configuration not stated),–,–,?,?,–,–
CCC(=O)OCCNc1cc(Sc2nc3ccccc3s2)c2nonc2c1[N+](=O)[O-],–,–,?,–,–,–
O=S(=O)(c1cnc2ccccc2c1)N1CCN(c2nc(-c3cccs3)nc3ccccc23)CC1,–,·,·,·,–,·
CCCCNC(=S)N/N=C1\C(=O)c2cccc3cccc1c23,–,–,–,–,–,–
O=C(Nc1nccs1)OCc1ccccc1,–,–,·,–,14.1µM,·
